Mtb UGM inh – M. tuberculosis UGM enzyme inhibitors, primary screen, biochemical, fluorescence polarization, single point; AID 504406, 2011; UDP-galactopyranose mutase (Mycobacterium tuberculosis (strain ATCC 25618 / H37Rv)), …; inhibition, % at 10 µM; purified UGM, fluorescence polarization probe displacement; 320,000 compounds, 0.06% hits; in the data active means inhibition above about 10%, passing the limit was not always enough
RecA splice inh – Mtb RecA intein splicing inhibitors, primary screen, biochemical, fluorescence, HTS; cell-free RecA intein splicing; inhibition, % (no concentration beside the values); 290,000 compounds, 0.75% hits; AID 2221, 2009; in the data active means inhibition above about 30%;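 further: 0% = vehicle wells and 100% = reference inhibitor control wells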
Mtb bLac sens – beta-lactam sensitization of Mtb H37Rv, H37Rv; M. tuberculosis H37Rv growth with meropenem, percent inhibition; inhibition, % at 25 µM; 330,000 compounds, 0.27% hits; AID 434955, 2010;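 further: growth measured after seven days incubation then overnight dye step; 0% = bacteria only wells and 100% = bacteria with antibiotic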
GDH-TPI counter-1 – GDH-TPI coupling enzyme inhibitors, primary screen, artefact control for M. tuberculosis FBA inhibitor project, biochemical, absorbance, full deck; inhibition, % at 4.8 µM; GDH-TPI coupled enzyme counterscreen, NADH absorbance; 360,000 compounds, 1.2% hits; in the data active means inhibition above about 30%;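 further: 0% = DMSO wells and 100% = wells lacking the enzyme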
FBA Mtb inh – Mtb FBA enzyme inhibitors, primary screen, biochemical, fluorescence, strain H37Rv; Fructose-bisphosphate aldolase (Mycobacterium tuberculosis (strain ATCC 25618 / H37Rv)), …; purified M. tuberculosis FBA, fluorescence read-out; inhibition, % at 1 µM; 360,000 compounds, 2.3% hits; in the data active means inhibition above about 27%;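 further: 0% = vehicle and 100% = reference inhibitor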
Rv3671c protease – Rv3671c serine protease inhibitors, primary screen, biochemical, fluorescence polarization, M. tuberculosis H37Rv; inhibition, % at 5.96 µM; 320,000 compounds, 0.048% hits; AID 2606, 2010; in the data active means inhibition above about 38%;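 further: extracellular domain of Rv3671c used as enzyme; 0% = enzyme with DMSO and 100% = no enzyme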
Target sequence (P9WHR9 whole entry, looked up, the tested form may be a part): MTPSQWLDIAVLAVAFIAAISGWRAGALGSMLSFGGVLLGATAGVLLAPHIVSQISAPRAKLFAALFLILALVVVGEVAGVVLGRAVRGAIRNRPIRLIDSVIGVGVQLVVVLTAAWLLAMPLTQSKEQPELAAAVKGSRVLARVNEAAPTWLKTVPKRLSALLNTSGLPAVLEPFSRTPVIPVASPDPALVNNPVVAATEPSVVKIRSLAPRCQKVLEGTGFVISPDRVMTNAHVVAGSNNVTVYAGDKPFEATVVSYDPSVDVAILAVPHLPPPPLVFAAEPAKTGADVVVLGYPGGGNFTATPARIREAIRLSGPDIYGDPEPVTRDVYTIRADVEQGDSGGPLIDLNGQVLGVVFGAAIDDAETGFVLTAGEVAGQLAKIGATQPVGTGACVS
Mtb FBA inh conf – M. tuberculosis aldolase blockers, biochemical, fluorescence, strain H37Rv, confirmation; inhibition, % at 1 µM; purified M. tuberculosis FBA, fluorescence read-out; 5,600 compounds, 78% hits; shares compounds with FBA Mtb inh; in the data active means inhibition above about 27%;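 further: 0% = vehicle wells and 100% = reference inhibitor wells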
GDH-TPI counter-2 – GDH-TPI coupling enzyme inhibitors, artefact control for M. tuberculosis FBA inhibitor project, biochemical, fluorescence, high throughput | shares compounds with FBA Mtb inh | GDH-TPI coupled enzyme counterscreen | inhibition, % at 1 µM | 5,600 compounds, 81% hits | AID 652141, 2013; in the data active means inhibition above about 10%
GDH-TPI DR – GDH-TPI coupling enzyme inhibitors, dose response, artefact control for M. tuberculosis FBA inhibitor project, biochemical, fluorescence, IC50. shares compounds with FBA Mtb inh. GDH-TPI coupled enzyme assay, artifact counterscreen. IC50, µM. 170 compounds, 79% hits. AID 652145, 2013
An asterisk follows results filed as active; . = no result given; + = active, no number. Shown are actives, neighbours in structure and some others; about 4% of the full set was active somewhere. Unless noted, how the calls were made is not given here.

SMILES	Mtb UGM inh	RecA splice inh	Mtb bLac sens	GDH-TPI counter-1	FBA Mtb inh	Rv3671c protease	Mtb FBA inh conf	GDH-TPI counter-2	others
NC(=NCCc1c[nH]c2ccccc12)NC(=O)c1ccc(Cl)cc1	-3.2	7.7	10.7	8.2	-4.5	0.0	.	.
CCOC(=O)c1c(NC(=O)COC(=O)c2nccnc2N)sc(C(=O)N(C)C)c1C	0.0	-2.1	2.2	-1.8	47.9*	-2.8	+	+
O=c1[nH]c2cc(Cl)ccc2c(O)c1-c1cccc(Oc2ccccc2)c1	-0.8	-1.8	3.6	18.1	19.7	-4.2	.	.
CCc1cc2c(=O)c(-c3nc4ccccc4n3C)c(C)oc2c(CN2CCN(C)CC2)c1O	-0.1	0.0	-1.7	.	.	4.2	.	.
O=C(CNC(=O)c1ccc(Br)cc1)NCC(=O)OCC(=O)c1ccccc1	-1.9	-1.6	2.8	2.5	5.7	-5.2	.	.
Cc1c(OCC(=O)N(C)C)ccc2c3c(c(=O)oc12)CCCCC3	2.0	-1.5	3.4	15.6	88.1*	-21.6	0.8	-3.8
CC1(C)CC(CCNS(=O)(=O)c2ccccc2)(c2ccccc2)CCO1 (configuration not stated)	0.9	2.5	-4.9	4.7	4.2	-11.1	.	.
Cc1cccc(CN2C(=O)/C(=C\c3ccc(C(=O)NCCCN4CCN(C)CC4)cc3)Oc3ccccc32)c1	-0.8	-80.4	98.4	5.2	81.0*	-75.5	9.8	-3.0
c1ccc(-c2nc3nc4ccccc4nc3n2CC2CCCO2)cc1 (configuration not stated)	-1.1	1.9	-3.7	33.7*	83.6*	1.8	95.9*	71.6*
CC1(C)OC(=CC=Nc2ccc(Cl)cc2)OC1(C)C	-4.8	-6.6	-4.5	20.0	48.8*	6.5	+	+
CCOC(=O)Nc1ccc2c(CN(C)Cc3ccc(F)cc3)cc(=O)oc2c1	-0.9	0.2	-0.7	-4.7	13.6	-9.5	.	.
Cc1ccc(NC(=O)c2ccc(Br)o2)c([N+](=O)[O-])c1	.	.	.	-9.4	0.7	.	.	.
Cc1[nH]nc(C(F)(F)F)c1CCC(=O)NC1CCCCCC1	3.5	.	-10.8	1.1	6.3	-11.1	.	.
Cc1c(OCC(=O)NCCCn2ccnc2)ccc2c3c(c(=O)oc12)CCCC3	-1.2	1.5	69.5	7.8	30.8*	0.9	75.6*	63.7*
COc1cc2c(cc1OC)CN(CC(O)c1ccccc1)CC2 (configuration not stated)	1.9	-100.5	-1.5	8.3	57.4*	-1.5	40.9*	33.0*
COc1cc2nc(N3CCN(C(=O)[C@H]4COc5ccccc5O4)CC3)nc(N)c2cc1OC	0.7	1.9	5.5	2.6	81.8*	-1.9	62.6*	38.3*
C=CCN(C(=O)c1csnn1)C(C(=O)NC1CCCCC1)c1ccccc1F (configuration not stated)	4.9	0.8	-7.0	9.5	-3.3	4.0	.	.
Cc1ccc(NC(=O)c2ccc(=O)[nH]n2)cc1C	0.1	0.6	2.0	-2.6	0.5	-2.5	.	.
O=c1[nH]c(-c2ccc(O)cc2)nc2scc(-c3cccs3)c12	-0.4	1.4	3.0	20.2	34.9*	-25.5	.	+
